High-throughput results: PubChem BioAssay, several laboratories
Only some compounds are listed: those with a hit (about 1.6% of all), similar ones and a draw of the others.
Fam108B counter – mouse Fam108B serine hydrolase inhibitors, primary screen, counter-screen for RBBP9 inhibitor project, biochemical, fluorescence polarization | recombinant Fam108B, FP-Rh probe fluorescence polarization | inhibition, % at 9.51 µM | 0.33% of 300,000 active;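 active = inhibition above the screen mean inhibition plus 3 SD, computed separately per campaign, cut at about 18% in these data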;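 also: inhibitors lower polarization as less probe binds the enzyme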
PME-1 inh – PME-1 inhibitors via competitive probe labeling, primary screen, biochemical, fluorescence polarization, FP-Rh probe, HTS. Protein phosphatase methylesterase 1 (Homo sapiens), Q9Y570. recombinant PME-1. inhibition, % at 5.9 µM. 0.53% of 320,000 active. AID 2130, 2009;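 active = inhibition above the campaign mean of all compounds plus 3 SD, cut at about 26% in these data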;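 also: competitive labeling of PME-1 active site by serine hydrolase directed probe; 0% = PME-1 with DMSO and 100% = wells lacking PME-1 enzyme; inhibitors block probe labeling so polarization falls and inhibition rises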
Target sequence (Q9Y570 whole entry, looked up): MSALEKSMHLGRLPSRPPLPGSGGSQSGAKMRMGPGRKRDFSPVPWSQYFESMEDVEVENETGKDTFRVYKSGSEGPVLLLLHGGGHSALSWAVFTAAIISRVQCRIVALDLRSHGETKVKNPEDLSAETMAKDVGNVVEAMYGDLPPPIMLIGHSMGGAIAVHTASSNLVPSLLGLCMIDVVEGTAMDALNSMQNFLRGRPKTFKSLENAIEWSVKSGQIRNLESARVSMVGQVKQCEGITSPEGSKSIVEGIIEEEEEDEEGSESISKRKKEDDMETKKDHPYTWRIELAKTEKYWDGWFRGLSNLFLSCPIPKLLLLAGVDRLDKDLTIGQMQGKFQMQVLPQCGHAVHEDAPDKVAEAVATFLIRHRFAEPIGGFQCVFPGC
PREPL inhibitor – PREPL enzyme inhibitors, primary screen, biochemical, fluorescence polarization; Prolyl endopeptidase-like (Homo sapiens), Q4J6C6; recombinant PREPL, fluorescence polarization activity-based probe; inhibition, % at 5.96 µM; 0.68% of 320,000 active; in the data active = inhibition above about 43%;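 also: 0% = enzyme with DMSO and 100% = wells lacking enzyme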
LYPLA2 counter – LYPLA2 inhibitors, primary screen, counter-screen for PME1 inhibitor project, biochemical, fluorescence polarization, FP-Rh probe ABPP | Acyl-protein thioesterase 2 (Homo sapiens), O95372 | recombinant LYPLA2 | inhibition, % at 5.9 µM | 0.38% of 320,000 active | AID 2177, 2009;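 active = inhibition above the screen-wide mean plus 3 SD, limit set per campaign, cut at about 26% in these data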;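 also: 0% = LYPLA2 with DMSO and 100% = wells lacking LYPLA2 enzyme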
Target sequence (O95372 whole entry, looked up): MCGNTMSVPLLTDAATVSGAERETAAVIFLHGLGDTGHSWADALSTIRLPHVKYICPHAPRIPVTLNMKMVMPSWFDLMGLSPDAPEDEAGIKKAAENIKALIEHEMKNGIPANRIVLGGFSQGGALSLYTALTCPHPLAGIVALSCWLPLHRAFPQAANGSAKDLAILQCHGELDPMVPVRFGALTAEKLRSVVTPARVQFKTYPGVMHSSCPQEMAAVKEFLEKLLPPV
LYPLA1 counter – LYPLA1 inhibitors, primary screen, counter-screen for PME1 inhibitor project, biochemical, fluorescence polarization, FP-Rh probe ABPP. Acyl-protein thioesterase 1 (Homo sapiens), O75608. recombinant LYPLA1. inhibition, % at 5.9 µM. 0.16% of 320,000 active;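 active = inhibition above the mean of all tested compounds plus 3 SD, set per campaign, cut at about 14% in these data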;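 also: inhibitors block serine hydrolase probe labeling of LYPLA1 so polarization falls; 0% = enzyme with DMSO and 100% = wells lacking LYPLA1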
MEX-5 binding – MEX-5 zinc finger RNA-binding disruptors – biochemical, C. elegans, fluorescence polarization, MLPCN library, primary screen; Zinc finger protein mex-5 (Caenorhabditis elegans), Q9XUB2; MEX-5/FITC-TCR2 RNA binding; stronger effect = lower value; activity score (negative = inhibition of binding), % at 10 µM; AID 1832, 2009; 0.38% of 300,000 active;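 active = inhibition past about -25% in most replicates, and total fluorescence under double the plate's negative control median, limit read from the data; inconclusive = replicates evenly split on the limit, or fluorescence at least double controls; inactive = too little inhibition in most replicates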;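 also: 0% = DMSO and -100% = 5 µM competing unlabeled TCR2 RNA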
* hit, by the source's call; ? = inconclusive; nt = no result given.

SMILES	Fam108B counter	PME-1 inh	PREPL inhibitor	LYPLA2 counter	LYPLA1 counter	MEX-5 binding
S=C(NCCNC(=S)Nc1ccccc1)Nc1ccccc1	2	33*	13	9	0	-2
CCOC(=O)c1cc(-c2ccccc2)sc1NC(=S)Nc1cc(C)ccn1	-3	5	10	2	3	-57*
O=C1OC(Nc2ncccn2)c2ccccc21 (stereo not drawn)	3	-1	11	4	1	1
CC1CN(C(=O)CSc2nnc(-c3ccncc3)n2-c2ccccc2)CC(C)O1 (stereo not drawn)	2	0	-6	7	0	-3
O=C(COc1ccccc1[N+](=O)[O-])N/N=C/c1ccc(OC(=O)c2ccco2)cc1	-9	-6	62*	-2	-6	0
COc1ccc(C)cc1NC(=O)CSc1nnc(CC(=O)Nc2ccccc2C)n1C	3	0	8	1	-2	3
O=S(=O)(Nc1nc(-c2sccc2Cl)cs1)c1cc(Cl)ccc1Cl	29*	13	1	-5	-2	-9
COc1cccc(/C=N/NC(=O)CCn2nnc3ccccc32)c1	0	3	0	9	1	-3
COc1cc(/C=C2/C(=O)NN(c3ccc(C)c(Cl)c3)C2=O)cc([N+](=O)[O-])c1O	nt	nt	nt	nt	nt	-11
O=C1c2cccc3c(N4CCCCC4)ccc(c23)C(=O)N1c1cccc(O)c1	-22	27*	-1	-28	-22	14
Cc1noc(C)c1S(=O)(=O)NC1CCN(Cc2ccccc2)CC1	-1	0	0	2	0	-34*
CCN1C(=O)[C@@H]2[C@@H](c3ccc(SC4CCCCC4)cc3)N3CCCC[C@@]3(C(=O)OC)[C@@H]2C1=O	-3	-5	1	-6	-4	12
Cc1c(N=Cc2ccco2)c(=O)n(-c2ccccc2)n1C	-6	0	0	-2	-2	1
CCCCn1c(NC(=O)c2ccc(F)cc2)c(C#N)c2nc3ccccc3nc21	56*	20	34	61*	60*	-4
Cc1noc(C)c1CSc1nc2ccccc2nc1NS(=O)(=O)c1ccc(Cl)cc1	-6	27*	5	0	-6	-2
Cc1ccccc1Cc1c(C)nc2nc(SCC(=O)NCCCN3CCCCC3)nn2c1C	1	-3	1	1	0	-1
O=C(N/N=C\c1ccc(COc2ccc([N+](=O)[O-])cc2)o1)c1cccc(Cl)c1	13	36*	-37	-1	-14	0
Cc1ccc(S(=O)(=O)N(C)C)cc1NC(=O)CCc1c[nH]c2ccccc12	-3	5	9	-1	1	0
Cc1[nH]c2ccc(C(=O)NCCCN3CCCCC3)cc2c1C	0	-4	12	-1	0	-2
O=C(O)CC1NC(=S)N(c2ccccc2)C1=O (stereo not drawn)	-1	2	18	-2	0	17
COc1cc2[nH]c3c(Cl)ncnc3c2cc1OC	4	-5	4	-1	-2	0
O=C(N/N=C/c1ccc(OCc2ccccc2)cc1)c1ccncc1	-1	-5	14	1	-1	0
O=C(c1ccc2nc(-c3ccco3)c(-c3ccco3)nc2c1)N1CCN(c2ncccn2)CC1	14	16	61*	13	1	-5
COc1cccc(C2C3CN(C)CC=C3C(C#N)=C(N)C2(C#N)C#N)c1OC (stereo not drawn)	4	22	5	1	1	-67*
CC1C(=O)NN=C1C(=O)N/N=C/c1ccco1 (stereo not drawn)	3	-3	8	-2	0	-26*
SMILES	Fam108B counter	PME-1 inh	PREPL inhibitor	LYPLA2 counter	LYPLA1 counter	MEX-5 binding
COc1ccc(OC)c(N2C(=O)CC(Cc3ccc(C)cc3)C2=O)c1 (stereo not drawn)	-1	31*	11	2	-5	1
Cc1cc(O)c(CN(C)C)c2c1C(=O)/C(=C/c1ccco1)O2	-1	-2	-2	1	-2	-37*
CC1(O)C(=O)C=C2C=C(C3CC3)OC=C2C1=O (stereo not drawn)	5	10	16	0	4	-60*
N#Cc1c(N)sc(=S)c2c1CCCCC2	10	-2	18	3	2	-26*
CCOC(=O)c1sc2nc(CC(=O)OC)nc(N3CCN(c4ccc(OC)cc4)CC3)c2c1C	0	-1	48*	-6	-1	1
CC1=CC(=C2N=C(c3ccccc3)OC2=O)C=C(C)O1	-2	1	1	-7	2	-35*
O=C(O)c1ccccc1CSc1ncn[nH]1	-2	-1	-1	-2	-4	-1
CCCCN(C(=O)c1cc2ccccc2o1)c1c(N)n(CC(C)C)c(=O)[nH]c1=O	7	1	-6	2	-5	1
Cc1ccc(/C=C(\C#N)C(=O)Nc2c(C)cccc2C)s1	-3	-9	-6	-11	-5	-46*
CC(=O)c1cccc(NC(=S)Nc2ccc(F)cc2)c1	-1	3	-4	-3	-4	-3
CC(C)(C)C(=O)CN1CCN(C2c3ccccc3-c3ccccc32)CC1	3	0	-1	-2	-1	0
COc1ccc(-c2cc3ccccc3nc2N)cc1OC	-1	1	20	1	1	-2
CCOc1ccc(N=C2C(=O)Nc3ccc(C)c(Br)c32)cc1	3	3	6	7	1	-2
COc1ccccc1Oc1ccc(S(=O)(=O)N2CCCCC2)cc1NC(=O)CCNC(C)=O	6	3	16	6	1	-2
Cc1cccc(NC(=O)CN2C(=O)S/C(=C\c3ccc(O)c([N+](=O)[O-])c3)C2=O)c1	16	33*	18	81*	1	-1
COc1cccc(/C=C2/SC(=S)N(CCCC(=O)Nc3ccc(O)cc3)C2=O)c1	3	4	24	-2	-6	0
O=C1C=CC(=O)C(C2=C3C(=O)N(CCc4ccccc4)CC(=O)N3CCC2)=C1	2	-4	18	-3	1	-47*
Cc1sc(NC(=O)CN(Cc2ccc(F)cc2)C(=O)C(C)(C)C)c(C(N)=O)c1C	0	0	8	-4	-5	-2
CC(=O)c1ccc(NC(=O)C(C)Sc2ccccn2)cc1 (stereo not drawn)	2	-3	-6	9	1	0
